Drawing on PubChem BioAssay (NCI), this text covers growth inhibition for 38 compounds.

About 79,000 compounds went through this panel and 15% of them were active in at least one assay; those are over-represented in the sample as a whole. A number with no mark means an inactive call. Activity calls are given as the source filed them. No stated cut-off is given here; in the data, active means growth inhibition above about 70%; inactive means the rest.

Experiment [1] in a line: NCI Yeast Anticancer Drug Screen. Data for the rad50 strain (AID 155).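 Further: 0% = growth of vehicle-only cultures of the same strain.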 As to conditions: S. cerevisiae rad50 strain growth inhibition; at 50.0 µM; active compounds read high. An outline of the steps:
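Genetically altered yeast (DNA repair pathway); compound treatment; growth inhibition vs vehicle ctrl.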

The nature of experiment [2]: NCI Yeast Anticancer Drug Screen. Data for the mec2-1 strain (AID 157). The settings on record: S. cerevisiae mec2-1 strain, at 50.0 µM, active compounds read high. The gist of the method: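 Cells of the genetically defined mec2-1 yeast strain are incubated with test compound. Inhibition of growth is calculated against vehicle-treated controls.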
Experiment [3] in a line: NCI Yeast Anticancer Drug Screen. Data for the sgs1 mgt1 strain (AID 161).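 Further: 0% = growth of cultures given vehicle only.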 The settings on record: S. cerevisiae sgs1 mgt1 strain, at 50.0 µM, active compounds read high. An outline of the steps:
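Mutant yeast exposed to compound; growth scored against vehicle-only wells.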

A short description of experiment [4]: NCI Yeast Anticancer Drug Screen. Data for the cln2 rad14 strain (AID 165).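 Further: 0% = growth equal to vehicle treated cultures.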 The settings on record: S. cerevisiae cln2 rad14 strain, at 50.0 µM, active compounds read high. The gist of the method: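 The screen exposed genetically defined yeast (cln2 rad14) to test compounds and scored growth inhibition relative to vehicle-treated controls.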
Experiment [5] in a line: NCI Yeast Anticancer Drug Screen. Data for the bub3 strain (AID 167). The settings on record: S. cerevisiae bub3 mutant strain, at 50.0 µM, active compounds read high. The gist of the method:
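Yeast carrying a defined mutation is treated with each compound, and growth is compared with that of vehicle-exposed cells to give inhibition.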

Experiment [6] is described as follows: NCI Yeast Anticancer Drug Screen. Data for the mlh1 rad18 strain (AID 175). As to conditions: S. cerevisiae mlh1 rad18 strain growth inhibition; at 50.0 µM; active compounds read high. An outline of the steps:
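Compound-treated yeast growth, normalised to vehicle controls. Strain bears defined DNA repair mutations.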

For `O=[N+]([O-])c1ccc(N/N=C2/CC(c3ccccc3)C(c3ccccc3)=C2Cl)c([N+](=O)[O-])c1` (stereo not drawn), the growth inhibition is 26.2% in experiment [1]; 15.6% in experiment [2]; 9.45% in experiment [3]; 24.4% in experiment [4]; -1.75% in experiment [5]; 15.7% in experiment [6].

For `CC12CC(=O)OC(C1)C(=O)c1ccccc12` (stereo not drawn), the growth inhibition is 8.9% in experiment [1]; 16.1% in experiment [2]; 2.85% in experiment [3]; 4.45% in experiment [4]; 1.7% in experiment [5]; -3.15% in experiment [6].

As to `COc1ccc(/C=C2\N=C(c3ccccc3)OC2=O)c(Br)c1OC(C)=O`, the growth inhibition in experiment [1] is -20.1%; in experiment [2] it was 0.7%; in experiment [3], -12.7%; in experiment [4], -12.3%; in experiment [5], -0.8%; in experiment [6] it was 14.3%.

As for `Cc1ccc(N2C(=O)/C(=C/c3ccc(N(CCC#N)CCC#N)cc3)N=C2COc2ccc(Cl)cc2Cl)cc1`, the growth inhibition is -0.2% in experiment [1]; -26.9% in experiment [2]; -7.25% in experiment [3]; -17.8% in experiment [4]; -36.1% in experiment [5]; -25.9% in experiment [6].

Consider `C[N+]1(C)CC=C(N2CCOCC2)CC1`, for which the growth inhibition in experiment [1] is -27.6%; in experiment [2] it was -25.1%; in experiment [3], -18.8%; in experiment [4] it was -30%; in experiment [5], -12.9%; in experiment [6], -14.4%.

Turning to `Cc1csc2[nH]c(=O)[nH]c(=O)c12`, the growth inhibition is 5.5% in experiment [1]; 6.05% in experiment [2]; -1.4% in experiment [3]; -28.1% in experiment [4]; -15.2% in experiment [5]; 4.5% in experiment [6].

As to `CC(C)OCCCNc1ncnc2c1cnn2-c1ccc(Cl)cc1`, the growth inhibition was 3.55% in experiment [1]; -9.15% in experiment [2]; 3.55% in experiment [3]; -11.8% in experiment [4]; -13.6% in experiment [5]; -4.9% in experiment [6].

On to `CCC(C)N1C(=O)c2ccccc2C1=O` (stereo not drawn), for which the growth inhibition in experiment [1] is 33%; in experiment [2], -13.6%; in experiment [3] it was 17.1%; in experiment [4], -13.6%; in experiment [5], 11.3%; in experiment [6] it was 27.1%.

For `Nc1cc2[nH]c(=O)c3cc([N+](=O)[O-])ccc3c2cc1Cl`, the growth inhibition in experiment [1] is 63.1%; in experiment [2], 1.3%; in experiment [3] it was 12.3%; in experiment [4], 4.8%; in experiment [5] it was -11.6%; in experiment [6] it was 32.2%.

On to `CCOC(=O)C1=C(C)OC(C)(OC(C)=O)C1=O` (stereo not drawn), for which the growth inhibition in experiment [1] is 14.1%; in experiment [2] it was -1.9%; in experiment [3], 2.8%; in experiment [4] it was -25.9%; in experiment [5], -6.9%; in experiment [6], 13.8%.

Regarding `COC(=O)c1cccc2c1Cc1cc(N)ccc1-2`, the growth inhibition is -7.9% in experiment [1]; -16.8% in experiment [2]; -19.6% in experiment [3]; -21.4% in experiment [4]; 9.7% in experiment [5]; -12.2% in experiment [6].

With `CN(C)NC(=O)CC#N`, the growth inhibition in experiment [1] is -18.4%; in experiment [2], -1.55%; in experiment [3], -4.45%; in experiment [4], -4.3%; in experiment [5], -6%; in experiment [6], 2.75%.

On to `CC(=O)c1cc(C(C)(C)C)ccc1O`, for which the growth inhibition was 17.8% in experiment [1]; 4.8% in experiment [2]; 7.8% in experiment [3]; 9.65% in experiment [4]; 26.1% in experiment [5]; 12.8% in experiment [6].

For `Oc1cc2ccc3c(c2cc1O)CCc1cn[nH]c1-3`, the growth inhibition is 7.1% in experiment [1]; 9.25% in experiment [2]; 17.5% in experiment [3]; -0.55% in experiment [4]; 15.8% in experiment [5]; 15.5% in experiment [6].

For `O=C(CSSCC(=O)Nc1ccc(Br)cc1)Nc1ccc(Br)cc1`, the growth inhibition was 28.8% in experiment [1]; 2.45% in experiment [2]; -11.5% in experiment [3]; 18.6% in experiment [4]; -6.4% in experiment [5]; 26.4% in experiment [6].

`COC(=O)Cc1nc2ccccc2o1`: the growth inhibition is 36.1% in experiment [1]; 9% in experiment [2]; 20.9% in experiment [3]; 37.9% in experiment [4]; 59.2% in experiment [5]; 31.5% in experiment [6].

With `CCCCNC(=O)/C(=C\c1ccccc1)NC(C)=O`, the growth inhibition was 50.1% in experiment [1]; 12.1% in experiment [2]; 0.85% in experiment [3]; -8.45% in experiment [4]; 10.9% in experiment [5]; -14.2% in experiment [6].

As to `CCCCN(CCCC)CC(O)c1cc(OC)c2cc(Cl)cc(Cl)c2n1` (stereo not drawn), the growth inhibition in experiment [1] was 99.5% (active); in experiment [2] it was 99.8% (active); in experiment [3], 99.8% (active); in experiment [4] it was 99.3% (active); in experiment [5], 99.2% (active); in experiment [6], 99.7% (active).

In the case of `O=C(O)C(=C\c1ccccc1)/C(=C\c1ccccc1)C(=O)OCc1ccccc1`, the growth inhibition was 16.9% in experiment [1]; 5.3% in experiment [2]; 19.9% in experiment [3]; -0.4% in experiment [4]; 47.5% in experiment [5]; 8.4% in experiment [6].

With `CCN(CC)CCCNc1ccnc2c(N)cccc12`, the growth inhibition in experiment [1] is 3.1%; in experiment [2], 1.4%; in experiment [3], 5.65%; in experiment [4] it was 9.75%; in experiment [5] it was 5.45%; in experiment [6], 6.75%.

For `Cc1ccc2nc(Nc3nc(C)cc(C)n3)[nH]c2c1`, the growth inhibition is -36.9% in experiment [1]; -31.6% in experiment [2]; -21.9% in experiment [3]; -0.3% in experiment [4]; -17.8% in experiment [5]; -11.9% in experiment [6].

On to `O=C(NC(c1ccccc1)C(O)c1ccccc1)C(Cl)Cl` (stereo not drawn), for which the growth inhibition is -5.45% in experiment [1]; -14.8% in experiment [2]; -1.95% in experiment [3]; -4.65% in experiment [4]; -0.75% in experiment [5]; 2.65% in experiment [6].

As for `O=C1OC[C@H]2[C@@H]1[C@H]1O[C@@H]2C2=C(CCC2)C1=O`, the growth inhibition in experiment [1] was -27.4%; in experiment [2], -38.8%; in experiment [3] it was -43.5%; in experiment [4] it was -19.7%; in experiment [5], -30.9%; in experiment [6] it was -51.3%.

Consider `Cc1ccc(NC(=O)Oc2ccc(Cl)cc2Cl)cc1NC(=O)Oc1ccc(Cl)cc1Cl`, for which the growth inhibition is -20.1% in experiment [1]; -1.15% in experiment [2]; -13.3% in experiment [3]; -13.1% in experiment [4]; -3.2% in experiment [5]; -42.7% in experiment [6].

As to `CCN(CC)CCNc1c(C)cccc1Cl`, the growth inhibition in experiment [1] is -2.9%; in experiment [2] it was 3.5%; in experiment [3] it was -7.1%; in experiment [4], -26.2%; in experiment [5], 1%; in experiment [6], -1.5%.

`O=[N+]([O-])c1ccc(N=NNc2ccc([N+](=O)[O-])cc2)cc1`: the growth inhibition in experiment [1] is 4.5%; in experiment [2] it was -13%; in experiment [3], -2.05%; in experiment [4], -38.1%; in experiment [5], -2.95%; in experiment [6], 5.4%.

With `N#CC1C(=O)NC(=S)NC1c1ccc(Cl)c(Cl)c1` (stereo not drawn), the growth inhibition is -3.15% in experiment [1]; -16.9% in experiment [2]; -25.9% in experiment [3]; -19.6% in experiment [4]; -13.8% in experiment [5]; -5.25% in experiment [6].

On to `Cc1ccc2nc(-c3ccc(CSC(=N)N)cc3)oc(=O)c2c1`, for which the growth inhibition in experiment [1] is 40.2%; in experiment [2], 43.5%; in experiment [3] it was 45.6%; in experiment [4], 20.9%; in experiment [5] it was 19.1%; in experiment [6], 42%.

Take `Cc1ccc(C2C(Cl)C(=O)N2NC(=O)c2ccc(N)cc2)cc1` (stereo not drawn): the growth inhibition in experiment [1] was -50.4%; in experiment [2], -21.5%; in experiment [3], -61.1%; in experiment [4], -46.8%; in experiment [5], -27.4%; in experiment [6], -42%.

Regarding `O=C(Nc1ccccc1)Nc1ccccc1C(=O)O`, the growth inhibition is -5.8% in experiment [1]; -22% in experiment [2]; -16.4% in experiment [3]; -54.6% in experiment [4]; -16.2% in experiment [5]; -31.3% in experiment [6].

For `Cc1cncc(C)c1`, the growth inhibition in experiment [1] was 17.6%; in experiment [2], -22.1%; in experiment [3], 5.6%; in experiment [4] it was -6.85%; in experiment [5], 7.2%; in experiment [6], 8.5%.

As for `COc1cc(/C=C/c2ccnc3ccccc23)ccc1N(C)C`, the growth inhibition in experiment [1] was 4.7%; in experiment [2], 24.8%; in experiment [3], 15.6%; in experiment [4] it was -32.3%; in experiment [5], 29.8%; in experiment [6], 24.7%.

Take `Cc1cc(C)c([N+](=O)[O-])cc1[N+](=O)[O-]`: the growth inhibition was 7.5% in experiment [1]; 5.5% in experiment [2]; 9.45% in experiment [3]; -1.25% in experiment [4]; -3.4% in experiment [5]; 5.15% in experiment [6].

On to `Cc1cc2c(=O)c3ccccc3oc2c(C(=O)O)c1C`, for which the growth inhibition in experiment [1] was -6.75%; in experiment [2], -6.25%; in experiment [3], -50.6%; in experiment [4], 12%; in experiment [5] it was -1.9%; in experiment [6], -4.15%.

With `C=CCOC(=O)C1CCCCC1C(=O)OCC=C` (stereo not drawn), the growth inhibition in experiment [1] is 1.45%; in experiment [2], -1.65%; in experiment [3], 1.4%; in experiment [4], 3.3%; in experiment [5], 21.6%; in experiment [6], 1.9%.

Consider `O=C(Nc1nccs1)Nc1cc(F)ccc1F`, for which the growth inhibition in experiment [1] is 5.7%; in experiment [2] it was 42.5%; in experiment [3] it was 21.5%; in experiment [4], -13.2%; in experiment [5], 36.6%; in experiment [6] it was 8.35%.

For the compound `C1=Nc2ccccc2/C1=C/c1ccc2c(c1)OCO2`, the growth inhibition in experiment [1] was 24.3%; in experiment [2], 11.7%; in experiment [3], -6.9%; in experiment [4] it was -55.6%; in experiment [5], 8.85%; in experiment [6], 8.5%.

As for `CC(C)C(CC(=O)O)C(=O)O` (stereo not drawn), the growth inhibition is 3.8% in experiment [1]; -1.35% in experiment [2]; 10.2% in experiment [3]; -8% in experiment [4]; 3.95% in experiment [5]; 4.65% in experiment [6].
